The list is not random: actives were taken first. Their share in the collection is about 1.5%.
GC-B act – GC-B (human) receptor activation; AID 1920062; HEK293-GC-B cells, CNP EC30, cGMP TR-FRET; 0% at EC30 CNP, 100% saturating CNP; 370,000 tested, 0.11% active; activation, % at 10 µM;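 active = activation at 10 µM reaching about 35% in either raw or pattern-adjusted values, limit read from the data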
Neddylation inh – cullin neddylation inhibition | 360,000 tested, 0.58% active | TR-FRET cullin neddylation, biochemical | P61081+Q13564 | inhibition, % at 25 µM; in the data active = inhibition above about 36%
Target sequence (P61081 whole entry, looked up): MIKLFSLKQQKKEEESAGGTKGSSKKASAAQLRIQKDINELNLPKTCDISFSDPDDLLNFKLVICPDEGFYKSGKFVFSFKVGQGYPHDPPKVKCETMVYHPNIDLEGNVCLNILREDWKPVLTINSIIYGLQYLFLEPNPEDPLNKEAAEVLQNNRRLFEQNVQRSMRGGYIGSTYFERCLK
Target sequence (Q13564 whole entry, looked up): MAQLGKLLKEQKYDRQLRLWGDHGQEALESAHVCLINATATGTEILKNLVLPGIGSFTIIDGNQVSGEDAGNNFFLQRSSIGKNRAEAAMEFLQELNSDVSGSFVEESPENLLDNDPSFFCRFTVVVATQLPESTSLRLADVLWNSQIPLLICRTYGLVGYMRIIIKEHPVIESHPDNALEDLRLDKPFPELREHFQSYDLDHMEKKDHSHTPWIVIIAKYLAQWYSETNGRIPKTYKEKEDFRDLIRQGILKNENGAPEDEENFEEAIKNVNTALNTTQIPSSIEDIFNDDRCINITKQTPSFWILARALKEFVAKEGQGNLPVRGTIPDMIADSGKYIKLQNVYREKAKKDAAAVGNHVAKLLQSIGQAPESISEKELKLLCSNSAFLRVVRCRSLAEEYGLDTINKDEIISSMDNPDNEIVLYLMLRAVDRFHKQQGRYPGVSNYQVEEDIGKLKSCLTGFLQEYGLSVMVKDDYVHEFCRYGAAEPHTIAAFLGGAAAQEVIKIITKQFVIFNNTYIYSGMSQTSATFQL
NPR1 activator – GC-A (human) enzyme activation; P16066; HEK293 GC-A cells, cGMP TR-FRET, EC30 ANP; 0% at EC30 ANP, 100% saturating ANP; activation, % at 10 µM; 370,000 tested, 0.14% active; in the data active = activation above about 40%
NadD block – blocks S. aureus nicotinate mononucleotide adenylyltransferase. purified NadD enzyme, colorimetric absorbance read-out. inhibition, % at 20 µM. 360,000 tested, 0.78% active. AID 602399; in the data active = inhibition above about 26%
Neddyl inh conf – cullin neddylation inhibition, confirmation; shares compounds with Neddylation inh; TR-FRET cullin neddylation biochemical assay; calls only at 25 µM; 1,800 tested, 13% active; in the data active = inhibition above about 40%;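 note: neddylation substrate is the cullin 1 ring ligase complex with SKP2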
The depositor's hits bear a star; i = inactive; · = no result shown; + = active, no number.

SMILES	GC-B act	Neddylation inh	NPR1 activator	NadD block	Neddyl inh conf
Cc1cc(-c2ccccc2)nc2oc(C(=O)NN)c(N)c12	-10.0	43.4*	4.5	4.1	+
COc1cccc(N=c2oc3cc(O)ccc3cc2C(=O)NCC2CCCO2)c1 (configuration not stated)	26.5	43.6*	22.0	-4.6	i
S=c1[nH]c2ccccc2n2c(=S)[nH]nc12	-116.1	-34.7	-77.2	-2.0	·
CCN(CC(=O)NC(C)(C)C)Cc1nc2c(Br)cc(Br)cc2c(=O)[nH]1	2.6	-148.6	9.9	-5.2	·
COc1ccccc1NC(=S)N/N=C1\CC(C)(C)Oc2ccc(O)cc21	1.3	39.6*	42.1*	-0.9	i
CCCc1c(C)c(C#N)c2nc3ccccc3n2c1NCCCN1CCOCC1	-23.1	46.0*	-28.2	-0.2	i
O=C(CCN1C(=O)S/C(=C/c2ccccc2)C1=O)Nc1ccc(O)c(C(=O)O)c1	-6.0	43.7*	7.3	3.5	i
O=c1c2ccccc2nc2ccc(NCc3ccco3)nn12	4.0	41.1*	1.4	1.7	i
COc1ccc(S(=O)(=O)N(Cc2ccccc2)c2ccccc2C(=O)Nc2ccccc2C(=O)NCc2ccco2)cc1	4.3	19.0	-6.2	6.3	·
Nc1nc2c(ncn2[C@@H]2O[C@H](C(=O)N[C@H](Cc3ccccc3)C(=O)NCc3ccc4c(c3)OCO4)[C@@H](O)[C@H]2O)c(=O)[nH]1	37.5*	·	31.5	·	·
O=C(Nc1cc2c3c(c1)C1CCCC1CN3CC1CCCC21)c1ccccc1 (configuration not stated)	-3.6	50.5*	5.4	25.6	i
COc1ccc(-n2c(COc3ccccc3)nnc2SCC(=O)Nc2ccccc2-c2ccccc2)cc1	-1.0	·	-11.8	·	·
COc1cccc(N2CCN(c3ncnc4c3[nH]c3ccccc34)CC2C)c1 (configuration not stated)	-2.4	·	-1.6	·	·
Cc1cc(=O)oc2cc(NC(=O)c3ccc(OC(F)F)cc3)ccc12	0.1	·	-3.3	-0.7	·
O=C(OCC#CCSc1nnc(-c2cccc3ccccc23)o1)C1CCC1	0.8	·	1.8	·	·
O=C(Nc1cccc2nsnc12)c1ccc2c(c1)OCO2	1.3	44.7*	2.3	0.8	+
OC(c1ccc(F)cc1)c1ncc(-c2cccc3ccccc23)[nH]1 (configuration not stated)	-4.3	40.0*	-3.6	-0.8	i
Cc1cccc(-n2ncc3c(NCc4ccccn4)ncnc32)c1	-2.5	40.2*	-2.7	-0.5	i
O=C(Oc1ccc(/C=N/NC(=O)c2ccccc2O)cc1)c1ccccc1	3.6	39.2*	2.5	21.6	i
Cc1ccccc1N1CC(C(=O)Nc2nnc(SCc3ccccn3)s2)CC1=O (configuration not stated)	6.4	-1.5	-3.9	20.5	·
COc1ccc(CNC2CCCCC2C)c(OC)c1 (configuration not stated)	-9.5	42.7*	-7.7	-8.7	·
COC(=O)c1cc(-c2c(C)noc2C)c(=O)n2c1CCC2	0.2	·	3.4	·	·
Nc1nc2c(ncn2[C@@H]2O[C@H](C(=O)N[C@@H](Cc3ccccc3)C(=O)NCc3ccc4c(c3)OCO4)[C@@H](O)[C@H]2O)c(=O)[nH]1	0.2	·	1.8	·	·
CCOc1ccc(/C=N/NC(=O)c2nnn(-c3nonc3N)c2-c2ccc(OCC)cc2)cc1	6.3	13.3	0.9	2.4	·
CN(Cc1ccc(F)cc1)S(=O)(=O)c1nnc(NC(=O)c2ccccc2)s1	-5.5	-22.3	-13.6	-1.8	·
SMILES	GC-B act	Neddylation inh	NPR1 activator	NadD block	Neddyl inh conf
COc1ccccc1-c1cc2nc(C)c(CCC(=O)NCc3ccc(F)cc3)c(C)n2n1	-4.9	·	7.5	2.3	·
Cc1cccc(C(=O)Oc2ccc(/C=N/NC(=O)c3cc(O)cc(O)c3)cc2)c1	-3.4	1.1	-0.3	16.0	·
CC(=O)NC(c1ccccc1)c1c(O)ccc2ccccc12 (configuration not stated)	-6.4	34.4	-7.2	0.8	·
COC(=O)C1=CN(c2cc(C)cc(C)c2)C=C(C(=O)OC)C1c1ccc(OC)c(O)c1	3.2	46.7*	-8.7	-1.8	+
CCOc1cc(S(=O)(=O)Nc2cc(C)cc(C)c2)ccc1Cl	47.3*	-4.4	-2.8	-7.5	·
CN(CCCOC(=O)c1occ2ccccc12)C1CN(Cc2cn(Cc3ccccc3Cl)nn2)S(=O)(=O)C1 (configuration not stated)	-1.3	·	-5.0	·	·
CC(C)c1cc(NCCCN2CCOCC2)n2c(nc3ccccc32)c1C#N	-8.4	·	1.6	5.6	·
Cc1ccc(NC(=O)N(Cc2cccs2)Cc2cc3cc4c(cc3[nH]c2=O)OCO4)cc1	-3.3	·	3.9	·	·
CN(CCCOC(=O)c1cc2ccccc2o1)C1CN(Cc2cn(Cc3ccc([N+](=O)[O-])cc3)nn2)S(=O)(=O)C1 (configuration not stated)	-3.4	·	-0.4	·	·
O=C(N/N=C/c1nn(-c2ccccc2)cc1-c1ccccc1)c1ccncc1	0.0	39.3*	-1.7	1.0	i
CC(=Nc1ccc(Cl)cc1N)c1c(O)cc(C)oc1=O	0.6	·	-2.4	·	·
Cc1c(Cl)ccc2sc(NC(=O)c3ccco3)nc12	-10.4	41.9*	16.5	-7.5	i
COc1ccc(N2CCN(C(=O)CCCC(=O)c3ccccc3)CC2)cc1	6.0	0.3	1.8	3.5	·
CSc1ccccc1NC(=O)CN(C)C(=O)/C=C/c1ccccc1	6.3	-17.5	-0.8	-5.0	·
COc1cc(OC)cc(C(=O)N2CCN(c3ccc(N4CCOCC4)nn3)CC2)c1	1.2	57.0*	1.1	-0.1	·
O=C(c1cc(N2CCCCC2)nc2ccccc12)N1CCOCC1	4.0	43.0*	5.0	0.0	i
Cc1[nH]c2ccccc2c1/C=N/NC(=O)c1cc(-c2cccs2)[nH]n1	-0.2	44.5*	2.2	9.4	i
COc1cc(/C=C/C2=NNC(=O)CC2)cc(OC)c1OC	-3.2	41.2*	0.9	-5.6	i
O=C(NCCc1ccccc1Cl)[C@@H]1CCCN1C(=O)[C@@H](NC(=O)N1CCOCC1)c1ccccc1	-0.5	·	-1.8	·	·
CC(=O)N1CCN(C(=S)c2ccc(-c3ccc(Cl)cc3)o2)CC1	48.2*	-15.4	43.5*	3.3	·
CCOc1cc(/C=C(/C#N)c2nc3ccccc3[nH]2)ccc1OCc1ccc(C(=O)O)o1	-3.1	38.4*	-3.4	17.1	i
COc1cc(/C=C/C(=O)N(C)CC(=O)Nc2ccccc2SC)cc(OC)c1OC	-2.0	40.8*	-2.7	-0.1	i
COc1cc2c(cc1NC(=O)CSc1nnc(-c3ccccc3C)n1Cc1ccco1)oc1ccccc12	10.5	·	-3.1	·	·
COc1ccc(/C=C/C(=O)NCc2ccccn2)cc1OC	2.2	27.8	-0.9	-7.8	·
COc1ccc(C(=O)OC(C)CN2CCOCC2)cc1OC (configuration not stated)	-0.8	39.6*	3.4	3.2	i
COc1ccc(S(=O)(=O)Nc2ccccc2C(=O)NCc2ccco2)cc1	4.5	39.6*	0.3	3.1	+
CCOC(=O)N1CCN(C(=O)CSc2cc(C)nc3c(-c4ccccc4OC)c(C)nn23)CC1	1.2	7.9	-3.1	-0.3	·
CCOC(=O)C1=CCN(S(=O)(=O)c2cccc(Cl)c2)C1c1cccc(Cl)c1 (configuration not stated)	0.9	·	-6.3	·	·

Bioassay records as filed in PubChem BioAssay.
